# Screens (PubChem)
# FBA Mtb inh – inhibitors of M. tuberculosis fructose-bisphosphate aldolase; hit rate 2.3% among 360,000; purified M. tuberculosis FBA, fluorescence read-out; inhibition, % at 1 µM; P9WQA3; AID 588726; in the data active means inhibition above about 27%
# Target sequence (P9WQA3 whole entry, looked up): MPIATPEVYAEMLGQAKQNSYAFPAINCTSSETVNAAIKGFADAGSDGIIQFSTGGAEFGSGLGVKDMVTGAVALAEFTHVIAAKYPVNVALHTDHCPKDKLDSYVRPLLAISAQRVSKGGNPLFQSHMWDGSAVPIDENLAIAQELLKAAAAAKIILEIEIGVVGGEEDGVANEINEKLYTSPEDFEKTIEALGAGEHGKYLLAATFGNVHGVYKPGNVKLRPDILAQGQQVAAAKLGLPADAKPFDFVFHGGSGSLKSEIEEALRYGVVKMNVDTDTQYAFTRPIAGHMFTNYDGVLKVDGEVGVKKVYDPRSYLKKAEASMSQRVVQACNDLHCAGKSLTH
# CCHFV vOTU inh – blocks the CCHF virus ovarian tumor domain protease. CCHFV vOTU protease, Pep-AMC fluorescence. hit rate 0.55% among 370,000. inhibition, % at 11.5 µM
# 3CLpro inhibitor – SARS-CoV 3CLpro protease inhibition; hit rate 0.14% among 290,000; recombinant SARS-CoV 3CLpro, quenched FRET peptide cleavage; P0C6X7; inhibition, % at 6 µM; in the data active means inhibition above about 12%
# RecA splice inh – blocks M. tuberculosis RecA intein splicing. AID 2221. cell-free RecA intein splicing, fluorescence. P9WHJ3. hit rate 0.75% among 290,000. inhibition, % (test concentration not listed); in the data active means inhibition above about 30%
# GDH-TPI counter-1 – inhibits GDH-TPI coupling enzymes, artifact for Mtb FBA screen; GDH-TPI coupled enzyme counterscreen, NADH absorbance; inhibition, % at 4.8 µM; hit rate 1.2% among 360,000; AID 588335
# VHR inh abs – inhibitors of human VHR1 phosphatase (DUSP3); AID 1654; P51452; recombinant VHR phosphatase, pNPP absorbance; hit rate 0.52% among 290,000; inhibition, % at 13.3 µM; in the data active means inhibition above about 50%
# Target sequence (P51452 whole entry, looked up): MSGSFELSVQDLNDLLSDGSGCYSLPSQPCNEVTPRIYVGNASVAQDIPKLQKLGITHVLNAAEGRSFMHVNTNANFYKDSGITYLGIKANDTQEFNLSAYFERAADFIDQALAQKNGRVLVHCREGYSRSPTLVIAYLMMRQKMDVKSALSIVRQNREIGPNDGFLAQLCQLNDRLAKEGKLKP
# Mtb FBA inh conf – confirmation of M. tuberculosis fructose-bisphosphate aldolase inhibitors; AID 651616; purified M. tuberculosis FBA, fluorescence read-out; hit rate 78% among 5,600; inhibition, % at 1 µM; shares compounds with FBA Mtb inh; in the data active means inhibition above about 27%
# GDH-TPI counter-2 – inhibits GDH-TPI coupling enzymes, flagging Mtb FBA hits | inhibition, % at 1 µM | shares compounds with FBA Mtb inh | hit rate 81% among 5,600 | GDH-TPI coupled enzyme counterscreen, fluorescence | AID 652141; in the data active means inhibition above about 10%
# A number is an active result; 0 = inactive; - = not tested or not shown; + = active, no number. Compounds with a hit are over-represented: about 4.7% of the library has one in this group of screens. Unless noted, no stated cut-off is given here; in the data, active means inhibition above about 30%; inactive means the rest.
SMILES,FBA Mtb inh,CCHFV vOTU inh,3CLpro inhibitor,RecA splice inh,GDH-TPI counter-1,VHR inh abs,Mtb FBA inh conf,GDH-TPI counter-2
Cc1cccc(-c2cc(NCCc3cccnc3)n3nccc3n2)c1,32,0,-,-,0,-,46,35
CC(C)CN(CC(C)C)C(=O)c1cc2c(=O)n3ccccc3nc2s1,59,0,0,0,0,0,+,194
COc1ccc(CCNC(=O)c2ccc3c(c2)N(Cc2ccc(C)cc2)CCS3)cc1OC,54,-,0,0,0,0,64,51
CC1CN(Cc2c(O)ccc3c(=O)c(-c4ccccc4Cl)coc23)CC(C)O1 (stereo unspecified),57,0,0,0,0,0,105,87
COC(=O)c1cc2c(c3c4ccccc4n(S(=O)(=O)c4ccccc4)c13)C(=O)N(Cc1ccco1)C2,-,0,-,-,-,-,-,-
CC(=O)Nc1nc2[nH]ccc2c(=O)[nH]1,0,0,-,-,0,-,-,-
COc1ccc(-c2nc(C#N)c(N3CC(C)OC(C)C3)o2)cc1OC (stereo unspecified),61,0,0,0,0,0,98,85
COc1ccc(C(=O)C(=O)N2CCN(C(=O)c3ccccc3C(F)(F)F)CC2)cc1OC,-,0,-,-,-,-,-,-
COc1ccc(/C=C(/NC(=O)c2cccs2)C(=O)N2CCOCC2)cc1OC,0,0,0,0,0,0,-,-
CCn1c(=O)c2cc(C(=O)NCCCOC)sc2c2ccccc21,54,0,0,0,0,0,+,186
O=C(Oc1cncc(Cl)c1)c1ccco1,33,0,0,0,0,0,57,62
COc1ccc(-c2cc(-c3nc4ccccn4c3NCc3ccccc3)ccc2OC)cc1,36,0,-,-,0,-,167,136
Nc1ncnc2c1ncn2[C@@H]1O[C@H](CNC(=O)[C@@H]2CCC(=O)N2)[C@@H](O)[C@H]1O,0,-,-,-,0,-,-,-
Cc1coc2c(C)c3oc(=O)c(CCC(=O)N(C)CC(=O)O)c(C)c3cc12,0,0,0,0,0,-,-,-
Cc1ccc(Cn2c(N)c(S(=O)(=O)c3cccs3)c3nc4ccccc4nc32)cc1,0,0,0,0,0,0,-,-
COCCCn1c(=NC(=O)c2ccc3c(c2)OCO3)c(C#N)cc2c(=O)n3cccc(C)c3nc21,-,-,-,-,-,0,-,-
CCOC(=O)Nc1nnc(Cc2ccc(Cl)c(Cl)c2)s1,103,0,0,0,0,0,63,47
COC(=O)c1cnn2c(C)c(Cc3cccc(F)c3)c(C)nc12,43,0,0,0,0,0,0,0
COc1ccc(CC(NC(C)=O)C(=O)NC2CCN(C(=O)c3ccncc3)CC2)cc1OC (stereo unspecified),0,0,0,0,0,0,-,-
Cc1ccccc1C(=O)N[C@H](C(=O)N1CCC[C@H]1C(=O)NC1CCCC1)C1CCCCC1,-,0,-,-,-,-,-,-
Cc1cccc(-c2nc(C#N)c(NC3CCCCC3)o2)c1,96,0,0,0,0,0,35,27
CN(c1ccccc1)c1nc(N)c(C#N)c(CC#N)c1C#N,0,0,0,0,0,0,-,-
CC(NC(=O)C1=CC=CN2CCS(=O)(=O)N=C12)c1ccc(Cl)cc1Cl (stereo unspecified),29,0,-,-,0,-,126,95
COc1ccc(S(=O)(=O)N2CCC(C(=O)NCc3cccnc3)CC2)cc1Cl,0,0,0,0,0,0,-,-
O=c1ccc2cc(OC3O[C@H](CO)[C@@H](O)[C@H](O)[C@H]3O)c(O)cc2o1 (stereo partly specified),-,0,-,-,0,-,-,-
SMILES,FBA Mtb inh,CCHFV vOTU inh,3CLpro inhibitor,RecA splice inh,GDH-TPI counter-1,VHR inh abs,Mtb FBA inh conf,GDH-TPI counter-2
CCN(CC)c1ccc(C(=O)O)cc1,0,0,0,0,0,0,-,-
Nc1ccc(Br)c2c1C(=O)c1ccccc1C2=O,-,-,0,0,-,0,-,-
O=C(Nc1nc2ccccc2[nH]1)c1ccccc1O,47,0,0,0,0,0,+,+
COc1ccc(OC)c(CNC(=O)C2CCCN(S(=O)(=O)N3CCC(C)CC3)C2)c1 (stereo unspecified),0,0,0,0,0,0,-,-
COC(=O)c1cc2c(c3c4ccccc4n(S(=O)(=O)c4ccccc4)c13)C(=O)N(Cc1ccc(N(C)C)cc1)C2,-,0,-,-,-,-,-,-
CC(C)c1nc2oc3c(NCC4CCCO4)ncnc3c2c2c1COC(C)(C)C2 (stereo unspecified),0,0,0,0,0,0,-,-
Oc1cccc(C=NNc2ccccn2)c1,0,0,-,-,0,-,-,-
COc1ccc2oc(C(=O)NC3CCCCC3)c(C)c2c1,28,0,0,0,0,0,41,27
COc1cccc(N2CCN(S(=O)(=O)c3ccc(-c4coc(C)n4)cc3)CC2)c1,0,0,0,0,0,0,-,-
CCc1c(C)c2ccc(OC(C)C(=O)NC(Cc3c[nH]c4ccc(O)cc34)C(=O)O)c(C)c2oc1=O (stereo unspecified),42.8,0,0,0,0,0,-,+
CCOC(=O)c1ccc2nc(CCC(=O)N[C@H](C(=O)OC)C(C)C)c(=O)n(CC)c2c1,0,0,0,0,0,0,-,-
Cc1ccc(C)c(C2NC(=O)c3ccccc3N2)c1 (stereo unspecified),63,0,0,0,0,0,93,72
COc1ccc(N2C3=C(C(=O)CC(C)(C)C3)C(c3ccccc3OC)C3=C2CC(C)(C)CC3=O)cc1,50,0,0,0,0,0,76,60
Cc1ccc(-c2nn(-c3ccccc3)cc2CO)o1,33,0,0,0,0,0,76,54
CCOC(=O)CC1(CC(=O)OCC)NC(=O)c2c(C)sc(C(=O)OCC)c2N1,31,0,0,0,0,0,0,0
O=C(O)c1ccccc1N/C=C\[N+](=O)[O-],32,0,0,0,0,0,71,56
COc1ccc2oc(C(=O)OCC(=O)NC(=O)NC(C)C)c(C)c2c1,34.7,0,0,0,0,0,45.3,34.9
CCCc1cc(=O)oc2cc(OCC(=O)NCc3ccccn3)ccc12,0,0,0,0,0,0,-,-
CCOc1ccccc1C(=O)OCC(=O)Nc1cc(S(=O)(=O)N2CCOCC2)ccc1C,0,0,-,-,0,-,-,-
Cn1nnnc1SCC(=O)Nc1nn(-c2ccccc2)nc1C(N)=O,28,0,0,0,0,0,132,89
CC[C@@H]1CC2=C(C(=O)OC(C)(C)O2)[C@H](c2ccc(Cl)cc2)O1,0,0,-,-,-,-,-,-
Cc1ccn2cc(CCNC(=O)COc3ccccc3)nc2c1,35,0,0,0,0,0,46,30
CCCc1cc(=O)oc2c(CN3CCN(C)CC3)c(O)ccc12,-,0,0,0,0,0,-,-
c1ccc(-n2cnnc2SCc2cn3cccnc3n2)cc1,103,0,0,0,0,0,102,76
